Source: the supplement of paper PMC7695840
Where a name gives a salt, the structure may show the parent alone.

What was measured:
[1] = system: Staphylococcus aureus MW2 delta-mecA (mecA-); assay: normalized GFP fluorescence (growth of mecA- strain) (fraction of control range); higher = more growth of mecA- strain; conditions: compound concentration: 150 uM; cefoxitin: subinhibitory; fluorescent label: GFP
Summary of the method: (§1)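 In 1536-well plates holding 150 μM compound (1.5% DMSO), a 1:1 mix of pre-induced S. aureus MW2 cells was added at 5 µL/well, in one replicate. One strain carried the gene and DsRed, the other lacked the gene and carried GFP, and the LB held a subinhibitory antibiotic dose chosen daily. Plates stood unshaken for 20 h at 37 °C, 90% humidity, before DsRed (540/590) and GFP (485/520) readings, which were scaled per plate to single-strain control medians, with plates high in untreated ratio and rows above DsRed/GFP 10 dropped.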

[2] = system: Staphylococcus aureus MW2 (mecA+); assay: normalized DsRed fluorescence (growth of mecA+ strain) (fraction of control range); higher = more growth of mecA+ strain; conditions: compound concentration: 150 uM; cefoxitin: subinhibitory; fluorescent label: DsRed
Summary of the method: as §1

Structure (SMILES) | normalized GFP fluorescence [1] | normalized DsRed fluorescence [2]
CCCCNC(=O)NS(=O)(=O)c1ccc(C)cc1 | 0.18 | 0.588
NS(=O)(=O)c1cc2c(cc1Cl)NC(C1CC3C=CC1C3)NS2(=O)=O (stereo unspecified) | 0.463 | 0.69
CCc1c2c(nc3ccc(OC(=O)N4CCC(N5CCCCC5)CC4)cc13)-c1cc3c(c(=O)n1C2)COC(=O)[C@]3(O)CC | 0.461 | 0.626
N[C@@H](Cc1ccc(O)c(O)c1)C(=O)O | 0.506 | 0.611
CC(=O)Oc1ccc(C(c2ccc(OC(C)=O)cc2)c2ccccn2)cc1 | 0.399 | 0.669
NCCCCCC(=O)O | 0.967 | 0.727
Nc1nc2ccc(OC(F)(F)F)cc2s1 | 0.622 | 0.37
CN1CCN(C2=Nc3ccccc3Oc3ccc(Cl)cc32)CC1 | 0.35 | 1.01
CC1=C(C(=O)O)N2C(=O)[C@@H](NC(=O)[C@H](N)c3ccccc3)[C@H]2SC1 | 0.18 | 1.02
CN(C)CCC[C@@]1(c2ccc(F)cc2)OCc2cc(C#N)ccc21 | 0.12 | 0.762
CN(CCOc1ccc(CC2SC(=O)NC2=O)cc1)c1ccccn1 (stereo unspecified) | 0.341 | 0.876
CC1=NN(c2ccc(C)c(C)c2)C(=O)/C1=N\Nc1cccc(-c2cccc(C(=O)O)c2)c1O | -0.0259 | 0.021
Cc1cn([C@@H]2C[C@@H](O)[C@H](CO)O2)c(=O)[nH]c1=O [Telbivudine (Sebivo, Tyzeka)] | 0.205 | 0.951
CC(=O)OCC(=O)[C@@]12OC(C)(C)O[C@@H]1C[C@H]1[C@@H]3C[C@H](F)C4=CC(=O)C=C[C@]4(C)[C@@]3(F)[C@@H](O)C[C@@]12C | 0.439 | 0.736
C=C1CC[C@H](O)C/C1=C/C=C1\CCC[C@]2(C)[C@@H]([C@H](C)/C=C/[C@H](C)C(C)C)CC[C@@H]12 | 0.177 | 0.448
CCOC(=O)[C@H](CCc1ccccc1)N[C@@H](C)C(=O)N1[C@H](C(=O)O)C[C@@H]2CCC[C@@H]21 | 0.338 | 0.71
CC(=O)O[C@]1(C(C)=O)CC[C@H]2[C@@H]3C=C(Cl)C4=CC(=O)CC[C@]4(C)[C@H]3CC[C@@]21C | 0.23 | 0.594

Structure (SMILES) | normalized GFP fluorescence [1] | normalized DsRed fluorescence [2]
CCOc1cc2ncc(C#N)c(Nc3ccc(OCc4ccccn4)c(Cl)c3)c2cc1NC(=O)/C=C/CN(C)C [Neratinib (HKI-272)] | 0.0386 | 0.921
COC1=CC(=O)C[C@@H](C)[C@]12Oc1c(Cl)c(OC)cc(OC)c1C2=O | 0.227 | 0.425
CC1(C)O[C@@H]2C[C@H]3[C@@H]4C[C@H](F)C5=CC(=O)C=C[C@]5(C)[C@@]4(F)[C@@H](O)C[C@]3(C)[C@]2(C(=O)CO)O1 | 0.372 | 0.706
CC(=O)OCC(=O)[C@@]12OC3(CCCC3)O[C@@H]1C[C@H]1[C@@H]3CCC4=CC(=O)C=C[C@]4(C)[C@@]3(F)[C@@H](O)C[C@@]12C | 0.197 | 0.883
Clc1ccc(CSC(Cn2ccnc2)c2ccc(Cl)cc2Cl)cc1 (stereo unspecified) | -0.00367 | 0.00806
Nc1nnc(-c2cccc(Cl)c2Cl)c(N)n1 [Lamotrigine] | -0.0077 | 1.04
CO[C@H]1O[C@@H]2O[C@@]3(C)CC[C@H]4[C@H](C)CC[C@@H]([C@H]1C)[C@@]24OO3 | 0.327 | 1.13
CC[C@]1(O)C[C@@H]2CN(CCc3c([nH]c4ccccc34)[C@@](C(=O)OC)(c3cc4c(cc3OC)N(C)[C@H]3[C@@](O)(C(=O)OC)[C@H](OC(C)=O)[C@]5(CC)C=CCN6CC[C@]43[C@@H]65)C2)C1 [Vinblastine] | 0.0776 | 0.851
CN1CCC[C@@H]1CCO[C@](C)(c1ccccc1)c1ccc(Cl)cc1 [Clemastine Fumarate] | 0.00687 | 0.338
Nc1ccn(C[C@@H](CO)OCP(=O)(O)O)c(=O)n1 [Cidofovir (Vistide)] | 0.408 | 0.568
CC(C)(C)c1ccc(C(O)CCCN2CCC(C(O)(c3ccccc3)c3ccccc3)CC2)cc1 (stereo unspecified) | 0.00757 | 0.056
O=C(NC[C@H]1CN(c2ccc(N3CCOCC3=O)cc2)C(=O)O1)c1ccc(Cl)s1 [Rivaroxaban (Xarelto)] | 0.0017 | 0.837
CC1=NN(c2ccccc2)C(=O)C1 [Edaravone (MCI-186)] | 0.706 | 0.531
Clc1cccc(Cl)c1NC1=NCCN1 | 0.205 | 0.663
CC(C[N+](C)(C)C)OC(N)=O (stereo unspecified) | 0.554 | 0.879
CN1CCN(CC/C=C2/c3ccccc3Sc3ccc(S(=O)(=O)N(C)C)cc32)CC1 | 0.0289 | 1.9
